Measured values published in PubChem BioAssay (Tox21).
Results filed as inconclusive are left out. A number with no mark means an inactive call. Calls come from the whole dose curve; as a rule, active = well fitted cell-killing curve with a large enough effect in the repeat runs; inconclusive = weak or mixed curves, or effect the other way; inactive = flat fitted curve, though single readings scatter.

assay: qHTS RealTime-Glo MT Cell Viability Assay in HepG2 cells - 40 hour (AID 1224870); settings: RealTime-Glo luminescence; series mostly up to 76.8 µM; activity change, negative = cytotoxic: at the top concentration; note: nearly all actives have a fitted effect of over 50% in size
Outline: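 Real-time viability: cells seeded at 600 per well together with NanoLuc and cell-permeant prosubstrate, compounds added after 5 h incubation. Luminescence tracked at 0, 8, 16, 24, 32 and 40 h of exposure.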
% is set by controls: 0 for no effect and ±100 for the full control effect.

SMILES	activity change, negative = cytotoxic
COCC(=O)N(c1c(C)cccc1C)N1CCOC1=O	3.85%
CC(=O)Nc1cc([As](=O)(O)O)ccc1O	-11.3% [at 35.3 µM]
CNNC	0.793%
CCC(Cl)[N+](=O)[O-] (configuration not stated)	-1.27%
CCCSC(=O)Cl	-4.23%
CC(Cl)(Cl)[N+](=O)[O-]	-0.783%
Cc1ncc2n1-c1ccc(Cl)cc1C(c1ccccc1F)=NC2	-4.59% [at 35.3 µM]
CC1=C(C(=O)O)N2C(=O)[C@@H](N)[C@H]2SC1	1.44% [at 15.8 µM]
Cc1nnc2n1-c1sc(CCC(=O)N3CCOCC3)cc1C(c1ccccc1Cl)=NC2	0.163% [at 35.3 µM]
CC1CCCCC1NC(=O)Nc1ccccc1 (configuration not stated)	-0.0938%
CCCSP(=S)(OCC)Oc1ccc(Cl)cc1Cl (configuration not stated)	-8.52%
COC(=O)c1ccccc1S(=O)(=O)NC(=O)N(C)c1nc(C)nc(OC)n1	-0.354%
CNC(=O)N(C)c1nc2ccccc2s1	0.0609%
CNC(=O)Oc1ccccc1C1OCCO1	3.06%
CCOc1nc(C(Cl)(Cl)Cl)ns1	-6.73%
CC(=O)[C@H]1CC[C@H]2[C@@H]3CC[C@H]4C[C@H](O)CC[C@]4(C)[C@H]3C(=O)C[C@]12C	1.44% [at 35.3 µM]
O=CNC(N1CCN(C(NC=O)C(Cl)(Cl)Cl)CC1)C(Cl)(Cl)Cl (configuration not stated)	0.998%
Cc1cc(C)nc(Nc2ccccc2)n1	0.706%
CCCCC(=O)Cl	-0.628%

SMILES	activity change, negative = cytotoxic
CCCCN(CCCCO)N=O	2.02%
COc1cccc2c1cc([N+](=O)[O-])c1c(C(=O)O)cc3c(c12)OCO3	-20.1%
C[C@]12CC[C@H]3[C@@H](CCC4=CC(=O)CC[C@@]43C)[C@@H]1CC[C@@H]2C(=O)O	2.67% [at 35.3 µM]
C#CCN1C(=O)COc2cc(F)c(N3C(=O)C4=C(CCCC4)C3=O)cc21	-0.229%
[As]#[In]	-0.151%
N#CCBr	0.838%
CCC(C)n1c(=O)[nH]c(C)c(Br)c1=O (configuration not stated)	0.597%
CCS(=O)(=O)CCSP(=O)(OC)OC	-1.72%
C=C(C)CN(CC)c1c([N+](=O)[O-])cc(C(F)(F)F)cc1[N+](=O)[O-]	0.071%
Fc1cc(Br)ccc1CBr	2.19% [at 35.3 µM]
OCCSCSCCO	0.587%
CCCCOC(=O)[C@@H](C)Oc1ccc(Oc2ccc(C#N)cc2F)cc1	0.448%
CCC#N	2.5%
CCC(=O)c1ccccc1	-1.98%
CCOC(=O)C1(c2ccccc2)CCN(CCc2ccc(N)cc2)CC1	1.1% [at 35.3 µM]
CSc1ccc(C(=O)C(C)(C)N2CCOCC2)cc1	-5.47%
N#CCNCC#N	-0.122%
CC(=O)CCc1ccc2c(c1)OCO2	2.1%
